LGR2 antag: Drosophila LGR2 receptor signaling inhibition; actives 0.35% (n = 380,000); inhibition, % at 9.99 µM; AID 720647; HEK293 LGR2, CRE-luciferase, bursicon-stimulated, 4 h;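 active = drop in luminescence signal, shown as inhibition above about 50% in the replicate tests, limit read from the data, passing the limit was not always enough; inconclusive = probably only some replicates passing the limit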;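 note: agonist challenge used bursicon conditioned medium at about half maximal strength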
EWS-Fli inh: blocks EWS/Fli oncoprotein-driven transcription | A673 NR0B1-luciferase reporter, viability-normalised | inhibition, % at 12.6 µM | actives 0.67% (n = 350,000) | AID 651661;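 active = mean inhibition of at least 50% after viability correction, with every replicate also passing that limit; inconclusive = mean reaches 50% but only one of two replicates passes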;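 note: firefly luciferase signal divided by Alamar Blue viability fluorescence both relative to DMSO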
TROY signal inh: inhibitors of TROY-dependent NF-kB signaling; Q293 LMP1-TROYcd NF-kB luciferase reporter, 4 h; inhibition, % at 10 µM; actives 0.98% (n = 360,000); AID 1347056;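 active = compounds whose plate-normalised and pattern-corrected inhibition of the luciferase reporter signal at the single screening dose is 50% or more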
EBV LMP1 NFkB: Epstein-Barr LMP1 NF-kappaB reporter inhibition. LMP1-induced NF-kappaB luciferase reporter cells, luminescence. inhibition, % at 12.5 µM. actives 0.69% (n = 350,000). AID 504558; in the data active = inhibition above about 41%; inconclusive = no clear call, values can overlap the other calls;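 note: 0% = neutral control wells and 100% = reference inhibitor control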
TWEAK-Fn14 inh: TWEAK-Fn14 signaling inhibition; TWEAK-stimulated Fn14 reporter cells, luciferase luminescence, 8 h; actives 2% (n = 360,000); inhibition, % at 10 µM; in the data active = inhibition above about 50%
Numbers without * were called inactive; i = inactive; ? = inconclusive; / = not tested or not shown. Most compounds without a hit are left out; they make up all but 2.5% or so of the library.

SMILES | LGR2 antag | EWS-Fli inh | TROY signal inh | EBV LMP1 NFkB | TWEAK-Fn14 inh
COc1ccc(S(=O)(=O)Nc2ccccc2C(=O)Nc2nc(-c3ccc(F)cc3)cs2)cc1OC | 25.4 | / | 58.6* | 3.2 | 92.0*
COc1ccccc1Nc1c2c(nc3ccccc13)CCC2 | 7.7 | 61.9* | 5.9 | -7.8 | 6.5
OC[C@@H]1[C@H](c2ccc(C#Cc3ccccc3)cc2)[C@H]2CN(Cc3cncnc3)CCCCN12 | -19.0 | -17.6 | / | / | /
COc1ccc(-c2nc(-c3ccncc3)no2)c(OC)c1 | 65.7* | 34.5 | 17.2 | -9.8 | 56.4*
C(=N\Nc1nc2ccccc2[nH]1)/c1cccc2nccnc12 | -6.5 | -13.0 | -19.3 | 47.0* | 3.5
O=C(C[C@H]1C[C@@H]2c3cc(NC(=O)Nc4ccccc4F)ccc3O[C@@H]2[C@@H](CO)O1)NC1CCCCC1 | 1.2 | 6.1 | / | / | /
CSc1ccccc1NC(=O)CN1CCCCC1C (configuration not stated) | -31.6 | 2.4 | -0.1 | 54.9* | -6.0
O=C(O)C(=O)Nc1ncn[nH]1 | 2.6 | -2.7 | 0.9 | 0.2 | -6.1
CCOc1ccccc1NC(=O)CN(c1ccc(OC)cc1)S(=O)(=O)c1c(C)noc1C | / | / | 6.3 | 2.2 | 9.8
Cc1cc(NC(=O)c2ccc3c(c2)OCCO3)no1 | / | / | 39.6 | 60.1* | 77.3*
COc1cc(OC)c(C(=O)O/N=C(\N)c2ccccn2)cc1OC | -19.4 | -9.3 | -25.5 | 6.5 | -23.8
C#CCOCCOCCOCCNc1nc(N2CCN(C(=O)CCCCCCCCCCNC(=O)Cn3cc(C[C@@H](C)O)nn3)CC2)nc(N2CCN(C(=O)CCCCCCCCCCNC(=O)[C@@H]([C@H](C)CC)n3cc(CCCCCN)nn3)CC2)n1 | / | / | 68.5* | -32.2 | -9.3
CCc1cc(-c2[nH]ncc2-c2ccc3c(c2)OCO3)c(O)cc1O | 40.1 | / | 68.3* | 10.0 | 92.4*
COc1ccc(C(=O)c2[nH]c(N)c(C(=O)NCCc3c[nH]c4ccccc34)c2-c2ccccc2C(F)(F)F)cc1 | 21.7 | -1.0 | / | / | /
CCc1ccc(OCc2nc(-c3ccccn3)no2)c(Br)c1 | / | / | 45.2 | -33.3 | 59.2*
O=C(Nc1ccc2c(c1)OCCO2)c1ccc2nccnc2c1 | 32.3 | -17.7 | -32.0 | 8.4 | 70.2*
Cc1ccc(C)c(N2CCN(C(=O)c3ccc(CS(=O)(=O)c4ccccc4C)o3)CC2)c1 | / | / | 11.9 | 6.2 | 55.4*
CN(CC(=O)Nc1ccc(F)cc1)C(=O)C1Cc2ccccc2CN1S(C)(=O)=O (configuration not stated) | 13.5 | -5.3 | -9.2 | -4.3 | -10.5
CCCC(=O)N1CC2(C1)CN(Cc1nccs1)[C@@H](CO)c1[nH]c3cc(OC)ccc3c12 | -18.4 | 18.6 | / | / | /
CC(C)NC(=O)Nc1ccc2c(c1)C(=O)N([C@H](C)CO)C[C@@H](C)[C@H](CN(C)C)O2 | 12.6 | / | / | / | /
COc1ccc2[nH]c(=O)c(CN(CCO)S(=O)(=O)c3ccc(C)cc3)cc2c1 | -4.5 | 6.0 | -7.4 | -2.8 | 7.2
C[C@@H]1CN([C@H](C)CO)C(=O)c2cc(NC(=O)Nc3cccc4ccccc34)ccc2O[C@@H]1CN(C)Cc1ccc(-c2ccccc2)cc1 | 4.7 | 9.4 | / | / | /
C[C@H]1CCCCO[C@@H](CN(C)S(=O)(=O)c2ccccc2)[C@@H](C)CN([C@@H](C)CO)C(=O)c2cc(NS(C)(=O)=O)ccc2O1 | 13.7 | 2.2 | / | / | /
COc1ccc(CCN2C(=O)CSC2c2ccc(OC)c(OC)c2)cc1OC (configuration not stated) | -10.4 | 0.7 | 4.3 | -2.0 | 4.4
C[C@@H]1CCCCO[C@@H](CN(C)S(C)(=O)=O)[C@@H](C)CN([C@H](C)CO)C(=O)c2cc(NS(=O)(=O)c3cccs3)ccc2O1 | -21.9 | -8.3 | / | / | /
C[C@H](CO)N1C[C@H](C)[C@@H](CN(C)Cc2cccc(F)c2)Oc2ncc(-c3cccc(F)c3)cc2C1=O | 5.3 | 13.5 | / | / | /
C=CCN1C(=O)N(c2ccc(Cl)cc2)C(=O)C1CC(=O)Nc1ccc(F)cc1 (configuration not stated) | 14.7 | -0.7 | 6.4 | 13.7 | 38.1
COC(=O)c1c(C)n(-c2ccc(OC)cc2)c2ccc(O)cc12 | / | / | 39.3 | 15.9 | 52.1*
COc1ccc2[nH]c3c(N4CCc5ccccc5C4)ncnc3c2c1 | 78.6* | -3.2 | 69.2* | 18.4 | 91.8*
O=C(c1ccsc1)N1CCCC(N2CCN(c3ccccc3F)CC2)C1 (configuration not stated) | 0.0 | / | -9.2 | -1.9 | 94.7*

Bioassay records from PubChem.
